Data: PubChem BioAssay (NCI)
This is part of a sample that, as a whole, favours compounds with a hit. Of some 79,000 tested, about 15% had one in any assay. The source made the active and inactive calls. Rule as the data show it: active = growth inhibition above about 70%; inactive = the rest.

Columns and labels:
[1] = NCI Yeast Anticancer Drug Screen. Data for the mec2-1 strain (AID 157); conditions: S. cerevisiae mec2-1 strain, at 100.0 µM, active compounds read high
Summary of the method: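 Using mec2-1 yeast: add compound, measure growth, express inhibition versus vehicle-treated cultures.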

[2] = NCI Yeast Anticancer Drug Screen. Data for the rad14 strain (AID 159);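 also: 0% = growth of vehicle-treated control cultures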; conditions: S. cerevisiae rad14 strain growth inhibition, active compounds read high
Summary of the method: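 Vehicle-treated cultures served as the baseline for growth inhibition of a DNA repair-mutant yeast strain exposed to each compound.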

[3] = NCI Yeast Anticancer Drug Screen. Data for the sgs1 mgt1 strain (AID 161);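 also: 0% = growth of cultures given vehicle only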; conditions: S. cerevisiae sgs1 mgt1 strain, active compounds read high
Summary of the method: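 Growth of a repair-deficient yeast mutant was monitored after compound treatment and expressed as inhibition relative to vehicle-treated cultures.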

[4] = NCI Yeast Anticancer Drug Screen. Data for the CLN2oe strain (AID 163);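 also: 0% = growth of vehicle-only control cultures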; conditions: S. cerevisiae CLN2oe strain, active compounds read high
Summary of the method: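 Whole-cell yeast growth assay. A strain engineered for altered cell-cycle control received compound, and inhibition relative to vehicle-treated cultures was recorded.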

[5] = NCI Yeast Anticancer Drug Screen. Data for the cln2 rad14 strain (AID 165);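 also: 0% = growth equal to vehicle treated cultures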; conditions: S. cerevisiae cln2 rad14 strain, active compounds read high
Summary of the method: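 Yeast strain cln2 rad14, bearing defects in cell cycle control and DNA repair, serves as the test system; values reflect growth inhibition compared with vehicle.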

[6] = NCI Yeast Anticancer Drug Screen. Data for the bub3 strain (AID 167); conditions: S. cerevisiae bub3 mutant strain, active compounds read high
Summary of the method: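 Inhibition values come from growth of compound-treated mutant yeast normalised to vehicle-treated controls.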

[7] = NCI Yeast Anticancer Drug Screen. Data for the wt2 strain (AID 169);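 also: 0% = growth of vehicle-treated yeast cultures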; conditions: S. cerevisiae wt2 strain growth inhibition, active compounds read high
Summary of the method: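 Treated yeast vs. vehicle-treated yeast: growth inhibition determined.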

[8] = NCI Yeast Anticancer Drug Screen. Data for the mlh1 strain (AID 171);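 also: 0% = growth of vehicle-treated control cultures of the same strain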; conditions: S. cerevisiae mlh1 strain growth inhibition, active compounds read high
Summary of the method: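 A yeast strain with a defined genetic lesion serves as the test organism. Cultures receive compound or vehicle, and growth is measured.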

[9] = NCI Yeast Anticancer Drug Screen. Data for the sgs1 strain (AID 173);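 also: 0% = growth of vehicle-only control cultures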; conditions: S. cerevisiae sgs1 mutant, active compounds read high
Summary of the method: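 A genetically defined yeast mutant is incubated with the test compound, and its growth is compared to that of the same strain given vehicle.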

[10] = NCI Yeast Anticancer Drug Screen. Data for the mlh1 rad18 strain (AID 175); conditions: S. cerevisiae mlh1 rad18 strain growth inhibition, active compounds read high
Summary of the method: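 Steps: expose repair-defective yeast to compound; measure growth; express inhibition against vehicle-treated controls.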

[11] = NCI Yeast Anticancer Drug Screen. Data for the rad18 strain (AID 177); conditions: S. cerevisiae rad18 mutant growth inhibition, active compounds read high
Summary of the method: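 Measured value is growth inhibition of a yeast strain bearing a DNA repair alteration, referenced to vehicle-treated cells.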

[12] = at 5.0 µM (retest, dose inferred, filed as 0.5)
[13] = at 50.0 µM (retest, dose inferred, filed as 5.0)

Measured: growth inhibition

CC1OC(OC2CCCc3c(O)c4c(c(O)c32)C(=O)c2ccccc2C4=O)CC(N)C1O (stereo not drawn)
active: [1] 99% | [2]; at 33.0 µM 99% | [2]; at 100.0 µM 99% | [3]; [13] 98% | [3]; at 50.0 µM 70.5% | [4]; at 33.0 µM 84% | [4]; at 100.0 µM 98% | [5]; [13] 98% | [6]; at 33.0 µM 89% | [6]; [13] 98% | [6]; at 100.0 µM 98% | [7]; at 33.0 µM 97% | [7]; at 100.0 µM 99% | [8]; at 33.0 µM 94% | [8]; at 100.0 µM 99% | [9]; at 33.0 µM 97% | [9]; at 100.0 µM 99% | [10]; [13] 99% | [11]; at 33.0 µM 90% | [11]; at 100.0 µM 99%
inactive: [2]; at 1.2 µM 2% | [2]; at 3.7 µM 12% | [2]; at 11.0 µM 55% | [3]; [12] 14% | [4]; at 1.2 µM 2% | [4]; at 3.7 µM -1% | [4]; at 11.0 µM 2% | [5]; [12] -3% | [5]; at 50.0 µM 43.9% | [6]; at 1.2 µM -4% | [6]; at 3.7 µM -5% | [6]; [12] 2% | [6]; at 11.0 µM -7% | [6]; at 50.0 µM 52.8% | [7]; at 1.2 µM 4% | [7]; at 3.7 µM 9% | [7]; at 11.0 µM 61% | [8]; at 1.2 µM -11% | [8]; at 3.7 µM -6% | [8]; at 11.0 µM 16% | [9]; at 1.2 µM -12% | [9]; at 3.7 µM -7% | [9]; at 11.0 µM 34% | [10]; [12] 12% | [10]; at 50.0 µM 66.2% | [11]; at 1.2 µM -8% | [11]; at 3.7 µM 0% | [11]; at 11.0 µM 8%
